# 12-LOX inh: blocks human arachidonate 12S-lipoxygenase | purified 12hLO, xylenol orange hydroperoxide absorbance | AID 1671190 | P18054 | 580,000 compounds, 1.1% hits | Potency, µM (highest dose often 108 µM), for the others: top-dose activity change, negative = inhibition, actives largely listed as inhibitors; also: potency is read from the fitted curve at half-maximal effect
# Target sequence (P18054 whole entry, looked up): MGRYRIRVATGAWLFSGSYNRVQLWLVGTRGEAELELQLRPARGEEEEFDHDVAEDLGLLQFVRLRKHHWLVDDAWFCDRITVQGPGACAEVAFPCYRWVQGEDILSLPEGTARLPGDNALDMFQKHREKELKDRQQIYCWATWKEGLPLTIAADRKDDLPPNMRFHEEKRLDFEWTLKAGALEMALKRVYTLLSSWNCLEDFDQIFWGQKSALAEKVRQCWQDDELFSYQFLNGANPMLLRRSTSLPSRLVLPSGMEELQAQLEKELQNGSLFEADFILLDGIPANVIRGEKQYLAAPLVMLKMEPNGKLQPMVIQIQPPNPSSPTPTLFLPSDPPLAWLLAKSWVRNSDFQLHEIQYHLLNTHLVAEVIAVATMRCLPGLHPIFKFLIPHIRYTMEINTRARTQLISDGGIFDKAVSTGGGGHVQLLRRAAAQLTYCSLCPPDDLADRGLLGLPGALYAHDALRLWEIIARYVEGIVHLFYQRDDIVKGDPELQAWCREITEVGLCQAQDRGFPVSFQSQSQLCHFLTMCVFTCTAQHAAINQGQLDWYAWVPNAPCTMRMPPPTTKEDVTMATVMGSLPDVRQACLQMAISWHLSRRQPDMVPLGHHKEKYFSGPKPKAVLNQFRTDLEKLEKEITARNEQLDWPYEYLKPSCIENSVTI
#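 Purified human 12hLO at 150 nM in 25 mM Hepes, 0.01% Triton X-100, pH 7.0, preincubated 15 min at room temperature with compound. Reaction started with 40 uM arachidonic acid, 30 min at room temperature. Hydroperoxide measured by Fe-xylenol orange, 573/405 nm absorbance ratio.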
# TDP1 cell noCPT: qHTS for Inhibitors of human tyrosyl-DNA phosphodiesterase 1 (TDP1): qHTS in cells in absence of CPT; AID 686978, 2013; 420,000 compounds, 15% hits; Potency, µM (highest dose often 46.2 µM), inactives show at the highest dose activity change, negative = growth inhibition, actives largely listed as inhibitors; DT40 Tdp1-/- hTDP1 cells, no CPT, ATP luminescence, 48 h; also: potency is read from the fitted curve at half-maximal effect; nearly all actives have a fitted effect of over 55% in size
#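 No-CPT arm: Tdp1-/-;hTDP1 DT40 cells (400/well) plus compounds, incubated ≥48 hr at 37 °C. Readout CellTiter-Glo luminescence.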
# HT1080NT lethal: kills 2HG-producing HT-1080-NT fibrosarcoma cells | AID 686970 | Potency, µM (doses to about 46.1 µM), for the others: at the highest dose activity, negative = less viability, usual class: cytotoxic | HT-1080-NT fibrosarcoma viability, CellTiter-Glo ATP luminescence, 48 h | 360,000 compounds, 1.6% hits;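 also: NT is the 2HG producing partner of a matched IDH1 knockdown line; potency is read from the fitted curve at half-maximal effect; 0% = DMSO-treated cells and -100% = media-only wells without cells; nearly all actives have a fitted effect of over 55% in size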
#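 Luminescent CellTiter-Glo readout after 48 hours of compound exposure at 37 degrees C defined viability of HT-1080-NT cells. Activity was normalized to DMSO wells and cell-free media wells; concentration-response curves were fitted and assigned curve classes.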
# IL1B secr inh: blocks inflammasome-driven IL-1 beta release. THP-1 LPS/ATP IL-1B secretion, AlphaLISA, 16 h; stronger effect = lower value. activity change, % at 57.5 µM. 360,000 compounds, 4.7% hits. AID 743279; in the data active = activity change below about -50%; inconclusive = mostly about -30% to -49%
#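 Secreted IL-1B measured by AlphaLISA bead assay after 16 h compound exposure of THP-1 cells; compounds (final up to 57.5 uM) added 1 h before LPS (250 ng/mL) and ATP (1.25 mM) stimulation; lower signal means less secretion.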
# HT1080 IDH1KD tx: kills HT-1080 cells with IDH1 knockdown. HT-1080 IDH1 knockdown viability, ATP luminescence, 48 h. Potency, µM (highest dose often 46.1 µM), for the others: at the top dose activity, negative = toxicity, actives largely listed as cytotoxic. 360,000 compounds, 2% hits;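 also: potency is read from the fitted curve at half-maximal effect; 0% = DMSO wells and -100% = cell-free medium wells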
#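 CellTiter-Glo luminescence after 48 h compound exposure at 37 degrees C of IDH1-knockdown HT-1080 cells in 5% FBS RPMI. %Activity scaled between DMSO wells and cell-free media wells, with curves fitted and assigned curve classes.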
# DT40 TDP1 CPT: growth inhibition of DT40 Tdp1-/-;hTDP1 cells with camptothecin (screen for TDP1 inhibitors) | chicken DT40 Tdp1-/-;hTDP1 cells + 20 nM CPT, ATP luminescence, 48 h | Potency, µM (top dose mostly 46.2 µM), inactives show at the highest dose activity change, negative = growth inhibition, usual class: inhibitors | 420,000 compounds, 12% hits | AID 686979; also: potency is read from the fitted curve at half-maximal effect; nearly all actives have a fitted effect of over 55% in size
#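 Chicken DT40 Tdp1-/- cells complemented with human TDP1, 400 cells/well, exposed to compounds plus 20 nM camptothecin for at least 48 h at 37 C; viability read as ATP content by CellTiter-Glo luminescence.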
# Starred values were filed as active, the others as inactive; ? = inconclusive; · = not tested or not shown; ! = a repeat was not active; [ ] = dose if it differs, or a comment. The full list was thinned out, with hits kept by preference. Unless noted, calls follow the shape of the dose curve; as a rule, active = well fitted curve in the direction sought with a large enough effect; inconclusive = small, poorly fitted or top-dose-only effect, or another doubt; inactive = no such curve, though single readings can be large; an effect the other way counts as inactive or inconclusive. Unless noted, % is scaled to controls: 0 for no effect and ±100 for the full control effect.
SMILES,12-LOX inh,TDP1 cell noCPT,HT1080NT lethal,IL1B secr inh,HT1080 IDH1KD tx,DT40 TDP1 CPT
O=C(Nc1ccc(NC(=O)c2ccc(Cl)cc2Cl)cc1)c1ccc2c(c1)OCO2,?,-11%,18%,2,25%,-16%
Cc1ccc(C(C(=O)N2CCC(Cc3noc(C)n3)CC2)N(C)C)cc1 (configuration not stated),-7%,·,·,·,·,·
Cc1cc(C)c([N+](=O)[O-])cc1-c1ccc(/C=N/c2c(-c3ccco3)nc3ccccn23)o1,?,15µM*,-24%,-15,-26%,15µM*
COc1ccc(CN2CCc3nc(C4CC4)nc(-c4ccc(OC)cc4)c3CC2)cc1,4%[6.33 µM],·,·,·,·,·
CO/N=C/NC(=O)N1OC[C@@H]2COc3ccc4ccccc4c3[C@@H]21,0%,-5%,-4%,-8,-2%,-2%
O=C(Nc1c2c(nc3ccccc13)CCCC2)c1cccc(Cl)c1,5%,·,·,·,·,·
O=C(Cn1cc(SCc2cccc(F)c2)c2ccccc21)N1CCCC1,?,21µM*,·,·,·,?
O=C(c1ccccc1)N1CCN(C(=O)c2ccccc2)c2ccccc21,2%,?,-19%,-11,?,8.2µM*
COc1ccc(/C=C/C(=O)c2cc(F)ccc2OC(=O)c2ccccc2OC)cc1OC,-5%,4.6µM*,1µM*,-100*,1.3µM*,4.1µM*
O=C(Nc1ccc(F)cc1)C(c1ccccc1OC(F)(F)F)N1CCN(C(=O)c2ccco2)CC1 (configuration not stated),-6%,?,-13%,7,-8%,?
OC(c1cc(Cl)cc(Cl)c1)c1ncc(-c2ccccc2F)[nH]1 (configuration not stated),-7%,?,?,3,?,?
Nc1nc2c(s1)C(c1cccc(OCc3cccc(F)c3)c1)CC(=O)N2 (configuration not stated),3.5µM*,·,·,·,·,·
Cc1ccc(-c2nnc(SCC(=O)N/N=C/c3c(C)nn(-c4ccccc4)c3C)n2-c2ccc(C)cc2)cc1,-16%,?,-24%,2,-26%,?
COc1ccc(-c2noc(CSc3nnc(-c4ccncc4)n3-c3ccc(C)cc3)n2)cc1,2%,?,·,·,·,?
Cc1ccc(NC(=O)CN(C)C(=O)c2ccccc2Cc2ccccc2)cc1,-2%,?,-1%,-58*,-21%,?
O=C(CSCC1CC1)N1CCCC(c2nccn2Cc2cccnc2)C1 (configuration not stated),35%,·,·,·,·,·
COC(=O)c1c(C)[nH]c(C(=O)C(C)OC(=O)c2cc(C)oc2C)c1C (configuration not stated),-12%,16µM*,10%,8,-23%,?
CC1(c2ccccc2)N(Cc2ccccc2)C(=O)OC12CCN(Cc1cccc(C#N)c1)CC2 (configuration not stated),12%,·,·,·,·,·
O=C(OCc1cc(-c2ccccc2)on1)c1cccc(C(F)(F)F)c1,-6%,·,·,·,·,·
CCS(=O)(=O)N(C1CC1)C1CCOC2(CCN(C(=O)Nc3cccc(C)c3)CC2)C1 (configuration not stated),23%,·,·,·,·,·
COc1ccc(S(=O)(=O)Nc2cc(Cl)ccc2OC)cc1,-1%,2.3µM*,6.5µM*,36,?,2.3µM*
Cc1ccc(NC(=O)c2ncn(CCCN(CCCn3cnc(C(=O)Nc4ccc(C)c(C)c4)n3)Cc3ccc4[nH]ccc4c3)n2)cc1C,-8%,15µM*,16µM*,8,21µM*,?
CCOc1ccc2cc(C3CC(c4ccco4)=NN3S(C)(=O)=O)c(Cl)nc2c1 (configuration not stated),?,?,-1%,-60*,-8%,?
COc1ccc(C2Nc3cccc(O)c3C(=O)N2Cc2ccccc2)cc1COc1ccc(NC(C)=O)cc1 (configuration not stated),3%,·,·,·,·,·
O=C(O)c1cccc(NS(=O)(=O)c2ccc3c(c2)C(=O)c2ccccc2C3=O)c1,-22%,-10%,1%,0,6%,-9%
SMILES,12-LOX inh,TDP1 cell noCPT,HT1080NT lethal,IL1B secr inh,HT1080 IDH1KD tx,DT40 TDP1 CPT
COc1cc(-c2cc(N)n(S(=O)(=O)c3ccc(F)cc3)n2)cc(OC)c1OC,6%[57.4 µM],18µM*,-26%,0,-20%,16µM*
COc1ccc(CCN2C(=O)c3cccc4c(C(=O)N5CCCCC5)ccc(c34)C2=O)cc1OC,-8%,?,2%,-3,4%,16µM*
CN(C)S(=O)(=O)c1cccc(NC(=S)Nc2cc(Cl)cc(Cl)c2)c1,?,23µM*,6%,-70*,5%,26µM*
O=C(c1ccccc1[N+](=O)[O-])N(CCc1ccccc1)Cc1ccccc1,39%,12µM*,-7%,-2,-5%,16µM*
CN(C)Cc1c(O)ccc2c(=O)c(-c3ccccc3Cl)c(C(F)(F)F)oc12,?,8%,0%,11,3%,-6%
CCN(CCCNC(=O)c1cc2c(=O)n(C)c3ccccc3c2s1)Cc1ccccc1,2%,21µM*,·,·,·,15µM*
CCONC(=O)c1cc2ccc(C(C)(C)C)cc2[nH]1,13%,·,·,·,·,·
COc1ccc(NC(=O)O[C@@H]2CO[C@H]3[C@@H]2OC[C@@H]3n2nnnc2SCc2ccco2)cc1,-4%,·,·,·,·,·
[N-]=[N+]=NC[C@H](Cc1ccccc1)N1CC[C@@H](NC(=O)OCc2ccccc2)CCC1=O,14%,16µM*,-7%,18,-6%,?
Cc1ccc(-n2nc(CO)c(C(=O)NCCCc3ccccc3)n2)cc1C,-12%,-24%,·,·,·,-19%
Cc1cc(Br)ccc1NC(=O)CN(C)C(=O)CN1C(=O)NC(C)(C2CC2)C1=O (configuration not stated),-6%,-4%,2%[9.24 µM],19,-6%,-25%

# Source: PubChem BioAssay (National Center for Advancing Translational Sciences (NCATS))
